Screens as filed in PubChem.
Sm TGR block = blocks Schistosoma mansoni thioredoxin glutathione reductase; Q962Y6; AID 485364; 360,000 tested, 3% active; purified TGR, DTNB reduction, TNB absorbance 405 nm; Potency, µM (titrated, usually from 114 µM), for the others: at the highest dose activity change, negative = inhibition, usual class: inhibitors; further: potency means the concentration at half of the fitted maximal effect; nearly all actives have a fitted effect of over 60% in size
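TGR 20 nM + NADPH 100 uM (dispensed conc.), cpd preinc 15 min RT; start with NADPH (500 uM addition) then DTNB (15 mM addition). Kinetic TNB absorbance, 405 nm filter. Four-parameter Hill fit across titration.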
Pf growth 96h = P. falciparum growth inhibition at 96 hours; P. falciparum luciferase reporter growth, 96 h; Potency, µM (series often up to 28.7 µM), for inactives: at the top dose activity change, negative = inhibition, hits mostly inhibitors; 320,000 tested, 6.9% active; AID 504834; further: potency means the concentration at half of the fitted maximal effect
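Parasite growth measured via integrated firefly luciferase reporter in P. falciparum. Infected erythrocytes at 2% hematocrit, 0.05% parasitemia final were treated 96 hours at 37 C under 5% CO2, and luminescence was read.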
FBPA Giardia inh = Giardia lamblia aldolase inhibition; purified Giardia FBPA; Potency, µM (doses to about 59.6 µM), without a hit: at the highest dose activity, negative = inhibition, hits mostly inhibitors; 290,000 tested, 0.71% active; further: potency means the concentration at half of the fitted maximal effect; nearly all actives have a fitted effect of over 55% in size
Target sequence (A8B2U2 whole entry, looked up): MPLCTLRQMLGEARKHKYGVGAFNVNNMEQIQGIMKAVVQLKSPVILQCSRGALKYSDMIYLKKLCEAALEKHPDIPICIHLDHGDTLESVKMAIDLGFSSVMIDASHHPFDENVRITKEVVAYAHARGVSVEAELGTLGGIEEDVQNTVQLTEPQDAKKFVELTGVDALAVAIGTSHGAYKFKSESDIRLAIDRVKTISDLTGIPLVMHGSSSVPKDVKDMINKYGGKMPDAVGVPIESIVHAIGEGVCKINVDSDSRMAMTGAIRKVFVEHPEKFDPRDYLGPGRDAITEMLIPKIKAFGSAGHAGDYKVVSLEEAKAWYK
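Giardia FBPA (40 nM reagent) was preincubated 10 min at RT with compound (up to 57.5 uM final), then substrate plus GAPDH/TPI/NAD/arsenate coupling system with diaphorase/resazurin was added; resorufin fluorescence (525/598 nm) was read after 20 min.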
Pf growth 48h = P. falciparum growth inhibition at 48 hours (one generation). Potency, µM (titrated, usually from 28.7 µM), for the others: top-dose activity change, negative = inhibition, usual class: inhibitors. 310,000 tested, 5.9% active. AID 504832. P. falciparum luciferase growth in erythrocytes, 48 h; further: potency means the concentration at half of the fitted maximal effect
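Firefly luciferase activity from engineered P. falciparum reports growth; inhibitors lower the luminescent signal. Cultures contained 2% hematocrit erythrocytes at 0.1% final parasitemia.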
HCMV inh = human cytomegalovirus inhibition. HFF cells, HCMV-luciferase reporter, 72 h; hits give low values. activity change, negative = inhibition, % at 57.5 µM. 410,000 tested, 4.5% active. AID 1259415; in the data active means activity change below about -60%; inconclusive means no clear call, values can overlap the other calls; inactive means above about -39%
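Inhibition of viral replication was scored as loss of reporter luminescence in HFFs infected with HCMV-luciferase (MOI 1 PFU/cell) for 72 h; compounds tested at 2 doses, normalized to buffer and Salinomycin controls.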
Active calls of the source: *; ? = inconclusive; / = not tested or not shown; ! = a repeat was not active; [ ] = another dose, or the depositor's remark. This is a sample that favours compounds with a hit; in the whole collection about 14% have one here. Unless noted, the call rests on the fitted dose curve; in most records, active means well fitted curve in the direction sought with a large enough effect; inconclusive means small, poorly fitted or top-dose-only effect, or another doubt; inactive means no such curve, though single readings can be large; an effect the other way counts as inactive or inconclusive. On the % scale 0 is the no-effect control and ±100 the full control effect.

SMILES	Sm TGR block	Pf growth 96h	FBPA Giardia inh	Pf growth 48h	HCMV inh
Cc1cccc(Cn2nnc3c(=O)[nH]c(C4CCCN(C(=O)c5ccc(C(C)(C)C)cc5)C4)nc32)c1 (stereo not drawn)	0%	/	/	/	-70*
O=C(Cn1c2ccccc2c(=O)c2ccccc21)N/N=C/c1cc([N+](=O)[O-])ccc1N1CCCCCC1	-10%	23%	5%	9%	-73*
COc1ccccc1NC(=O)c1cc(-c2ccc(OC)c(OC)c2)nc2ccccc12	4%	-21%	8%	?	34
O=C(CCCCn1c(=S)[nH]c2ccsc2c1=O)NCc1ccco1	-35%	-19%	?	?	8
COc1ccc(C2=CC(c3ccc(F)cc3)n3ncc(C(=O)Nc4ccc(C)cc4)c3N2)cc1 (stereo not drawn)	27%	/	/	/	-88*
S=C(NCC1CCCO1)N1CCN(c2ccccc2)CC1 (stereo not drawn)	-2%	4.7µM*	6%	31%	-31
COc1ccc(NC(=O)/C(=C/c2cccnc2)NC(=O)c2cccs2)cc1	-7%	4.1µM*	-1%	-6%	-26
O=C(OCc1cc(=O)n2nc(-c3cccs3)sc2n1)c1ccccc1	1%	/	/	/	16
Cn1nc(C(=O)NCC2COc3ccccc3O2)c2ccccc2c1=O (stereo not drawn)	-7%	?	/	?	23
CC1(c2cccc(Br)c2)NC(=O)N(CC(=O)c2ccc3c(c2)OCO3)C1=O (stereo not drawn)	/	/	/	/	15
CCOc1cc(CN2CCSCC2)ccc1O	40µM*	?	-11%	-9%	-17
COc1ccc(C(C(=O)NCc2ccccc2)N(Cc2ccco2)C(=O)c2snc(C(N)=O)c2N)cc1 (stereo not drawn)	-4%	1%	/	?	30
CCCCn1c(N)c(N(CC(C)C)C(=O)CSCc2ccc(Cl)c(Cl)c2)c(=O)[nH]c1=O	-3%	?	/	12µM*	-12
COc1ccccc1NS(=O)(=O)c1cc(C(=O)NCC(c2cccs2)N2CCOCC2)ccc1C (stereo not drawn)	-13%	?	/	?	-26
O=C(NC(Cc1c[nH]c2ccccc12)C(=O)N/N=C/c1cccnc1)c1cccs1 (stereo not drawn)	15%	0%	-5%	-27%	-78*
O=c1c(-c2ccco2)[n+]([O-])c2ccccc2n1OCc1ccccc1	10µM*	?	?	/	-17
COc1cccc(-c2cc(C(=O)N3CC4(C)CC3CC(C)(C)C4)no2)c1 (stereo not drawn)	-15%	-4%	4%	?	33
CC(=O)Nc1ccc(-c2ccnc3c2CC(C)(C(=O)Nc2ccc4c(c2)OCO4)O3)cc1 (stereo not drawn)	/	/	/	/	47
COc1cc2ccccc2cc1C(=O)N1CCN(c2nc3ccc(F)cc3s2)CC1	6%	/	/	/	-64*
Cc1cc(-c2nn(-c3ccccc3F)cc2CN2CCCC(O)C2)c(C)s1 (stereo not drawn)	0%	?	3%	?	17
O=c1cc(-c2ccc(O)cc2)oc2cc(O[C@@H]3O[C@H](CO)[C@H](O)[C@H](O)[C@H]3O)cc(O)c12	/	/	-2%	/	/
CCOC(=O)N1CCN(C(=O)CS(=O)Cc2nc(-c3cccc(C)c3)oc2C)CC1 (stereo not drawn)	?	11%	2%	/	5
N#Cc1cc(C(=O)c2ccccc2OCC(=O)Nc2ccccc2Cl)cn(C2CCCCC2)c1=O	0%	?	0%	?	-25
CCCCC(=O)OCc1c(-c2cccc(OC)c2)ncc2ccccc12	-21%	?	/	25%	-13
COc1ccc(OC)c(NCc2cccn2-c2nnc(N3CCCCC3)s2)c1	-15%	/	/	/	?
CCC(C)(C)C1CCc2[nH]nc(C(=O)NCCN3CCOCC3)c2C1 (stereo not drawn)	2%	?	/	?	-12
CCC(C)NC(=O)CSc1nc2cc3c(cc2c(=O)n1CCCCCC(=O)NCc1ccc(OC)cc1)OCO3 (stereo not drawn)	2%	/	/	/	28
N#CC(C#N)=c1ccc2c(c1)NC1(CCCCC1)N=2	-23%	?	?	?	-85*
CCN(CC)S(=O)(=O)c1ccc(O)c(NC(=O)c2cc(-c3cc(OC)c(OC)c(OC)c3)nc3ccccc23)c1	12%	1.2µM*	2%	?	/
COc1ccc(C(C)=O)cc1Cn1c(=O)cc(C)[nH]c1=O	40µM*	-2%	15%	0%	41
